Compound activity deposited in PubChem by Johns Hopkins Ion Channel Center.
KCNQ2 block: rat KCNQ2 potassium channel inhibitors, primary screen, cell-based, CHO-K1, FluxOR thallium flux, B-score. B-score at 10 µM. AID 2156, 2009. 310,000 tested, 1.1% active. 20 min; stronger effect = lower value. Potassium voltage-gated channel subfamily KQT member 2 (Rattus norvegicus), O88943;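 active = fluorescence ratio B-score at most minus 3 library SDs, with starting brightness B-score within 2 library SDs, cut at about -5.5 in these data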
KCNQ2 pot: potentiators of rat KCNQ2 potassium channel; Potassium voltage-gated channel subfamily KQT member 2 (Rattus norvegicus), O88943; CHO-K1 KCNQ2, FluxOR thallium flux fluorescence; stronger effect = higher value; B-score at 10 µM; 310,000 tested, 0.54% active;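 active = fluorescence ratio B-score at least 3 SD of library B-scores, with initial fluorescence B-score within 3 of them, cut at about 5.3 in these data; same plate scores as AID 2156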;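 also: B-score of peak minus minimum over baseline fluorescence ratio after K+ and Tl+ stimulus; positive B-score means potentiation of KCNQ2 with more thallium influx and brighter signal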
Kir21 conf inh: mouse Kir2.1 channel blockers, retest, confirmation, cell-based, FluxOR thallium flux, duplicate | shares compounds with KCNQ2 pot | Kir2.1-expressing cells, FluxOR thallium flux fluorescence; stronger effect = lower value | Tl flux remaining, % of negative control (stronger effect = lower value), % at 10 µM | 2,300 tested, 41% active;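 active = Primary-screen hit whose thallium flux fell at least 3 control SD below untreated wells in both duplicates, with normal baseline fluorescence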
HEK293 ctr: parental HEK293 activity in Kir2.1 inhibitor counter-screen; shares compounds with KCNQ2 pot; parental HEK293 cells, FluxOR thallium flux fluorescence; 0% = unstimulated blank wells; FluxOR signal as % of negative control (100 = no effect), % at 10 µM; 2,300 tested, 19% active; AID 2105;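 active = dye signal at least 3 control SD above or below untreated wells in both duplicates, raw fluorescence within 3, either direction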;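 also: percent is based on the flux ratio of peak minus minimum fluorescence over baseline F0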
CHO-K1 ctr: nonspecific thallium flux increase in parental CHO-K1, confirmation, counter-screen for KCNQ2 potentiator project, cell-based, FluxOR thallium flux, duplicate; shares compounds with KCNQ2 pot; parental CHO-K1 cells, FluxOR thallium flux fluorescence; zero = vehicle mean+3SD, 100% = vehicle-minus-blank window; activity increase over 3SD of controls, % at 10 µM; 1,200 tested, 43% active;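 active = signal rise of at least 3 SD above the untreated control mean, in both duplicate wells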;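 also: counter screen of KCNQ2 potentiator hits so any rise reflects channel-independent effects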
KCNQ1 pot spec: human KCNQ1 channel potentiation off-target, confirmation, selectivity assay for KCNQ2 potentiator project, cell-based, CHO, FluxOR thallium flux; AID 2283, 2010; CHO KCNQ1 stable, FluxOR thallium flux fluorescence; beyond 3SD, as % of vehicle-control signal; activation over 3SD threshold, % at 10 µM; shares compounds with KCNQ2 pot; 1,200 tested, 28% active;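 active = fluorescence ratio rise of at least 3 SD of vehicle wells above their mean, in both replicate wells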
Target sequence (P51787 whole entry, looked up): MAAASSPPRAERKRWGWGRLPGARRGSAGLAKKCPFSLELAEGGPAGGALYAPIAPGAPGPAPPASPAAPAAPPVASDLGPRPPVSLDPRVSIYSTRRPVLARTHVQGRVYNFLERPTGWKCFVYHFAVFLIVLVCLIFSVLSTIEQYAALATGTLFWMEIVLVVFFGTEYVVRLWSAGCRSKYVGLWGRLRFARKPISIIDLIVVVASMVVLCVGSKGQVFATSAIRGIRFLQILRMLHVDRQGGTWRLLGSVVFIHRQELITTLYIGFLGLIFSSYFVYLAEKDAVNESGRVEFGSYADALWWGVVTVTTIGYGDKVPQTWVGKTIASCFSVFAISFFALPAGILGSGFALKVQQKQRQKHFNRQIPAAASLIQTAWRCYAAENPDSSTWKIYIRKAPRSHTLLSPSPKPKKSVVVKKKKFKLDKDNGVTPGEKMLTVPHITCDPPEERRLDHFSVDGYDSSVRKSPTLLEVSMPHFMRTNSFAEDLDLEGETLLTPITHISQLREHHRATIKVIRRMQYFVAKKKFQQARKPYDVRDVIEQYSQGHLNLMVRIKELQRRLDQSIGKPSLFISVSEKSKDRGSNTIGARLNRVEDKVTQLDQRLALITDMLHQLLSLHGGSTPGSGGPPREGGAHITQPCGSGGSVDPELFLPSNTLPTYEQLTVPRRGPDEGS
KCNQ2 pot confirm: rat KCNQ2 channel potentiators, confirmation, cell-based, CHO, FluxOR thallium flux, duplicate | shares compounds with KCNQ2 pot | CHO-KCNQ2 cells, FluxOR thallium flux fluorescence | potentiation, less the hit threshold, % at 10 µM | 1,200 tested, 68% active | AID 2287, 2010;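 active = fluorescence ratio rising 3 SD or more over the vehicle control mean in both replicates, plus primary screen hit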;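 also: peak minus minimum thallium fluorescence divided by baseline after K/Tl stimulus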
Kir2-1 sel: mouse Kir2.1 channel activation off-target, confirmation, selectivity assay for KCNQ2 potentiator project, cell-based, HEK293, FluxOR thallium flux. activity over 3SD threshold, % at 10 µM. 1,200 tested, 2% active. HEK293 Kir2.1, FluxOR thallium flux fluorescence. shares compounds with KCNQ2 pot. AID 2345, 2010;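 active = fluorescence ratio rise of at least 3 SD above the vehicle-control mean, seen in both replicates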
KCNQ2 W236L pot: potentiators of retigabine-insensitive KCNQ2 W236L, mechanism study for KCNQ2 potentiator project, cell-based, rat KCNQ2 W236L, CHO, automated patch clamp; automated patch clamp current; 940 tested, 10% active; shares compounds with KCNQ2 pot; current increase over 3SD of negative controls (%), stronger effect = higher value, % at 25 µM; AID 2558, 2010;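 active = current increase at least 3 SD of the untreated controls above them in both duplicate recordings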
Each line names hits and unclear results; the compound was inactive in the other large screens (follow-up assays come after a bar, where shown); ! = not confirmed by another sample. In the library only some 1.6% were active in any assay of this set; here they are far more common.

CN(C)S(=O)(=O)Nc1cccc(NC(=O)CC23CC4CC(CC(C4)C2)C3)c1	KCNQ2 pot 7.85 | Kir21 conf inh inactive | HEK293 ctr inactive | CHO-K1 ctr 7.1 | KCNQ1 pot spec 6.3 | KCNQ2 pot confirm inactive | Kir2-1 sel inactive | KCNQ2 W236L pot inactive
COc1ccc(N2CCN(c3oc(COc4ccc(Cl)cc4Cl)nc3C#N)CC2)cc1	none
O=C(NC1CCN(C(=O)c2ccccc2Br)CC1)c1ccccc1	none
O=C(CSc1nnc(CNC(=O)c2c(F)cccc2F)o1)NCC1CCCO1 (stereo not drawn)	none (no result: KCNQ2 pot)
NC(=NCCCCCCN=C(N)/N=C(\N)Nc1ccc(Cl)cc1)/N=C(\N)Nc1ccc(Cl)cc1	KCNQ2 pot 6.98! | Kir21 conf inh inactive | HEK293 ctr inactive | CHO-K1 ctr 3.9 | KCNQ1 pot spec inactive | KCNQ2 pot confirm 44.3 | Kir2-1 sel inactive
O=c1cc(NCc2ccccc2)[nH]c(=O)[nH]1	none
COC(=O)CSc1n[nH]c(-c2ccncc2)n1	none
CCOC(=O)c1[nH]c(C)c(C(=O)N2CCCC(Nc3ccc(C)c(C)c3)C2)c1C (stereo not drawn)	none
C/C(N)=C(/C#N)C(=O)COC(=O)CC1CCCC1	none (no result: KCNQ2 pot)
COC(=O)c1ccc(NC(=O)C2CC3CCC2C3)cc1 (stereo not drawn)	none
Cc1cc(C)c(C)c(S(=O)(=O)NCC(=O)Nc2ccccc2F)c1C	none (no result: KCNQ2 pot) | Kir21 conf inh 66% | HEK293 ctr inactive
Cc1cc2cccc(C)c2nc1SCC(=O)NCC1CCCO1 (stereo not drawn)	none
O=C(COc1ccc(Cl)cc1Cl)NC(=O)N1CCCCC1	none (no result: KCNQ2 pot)
CCc1ccc(NC(=O)CNCc2ccc(OC)c(OC)c2)cc1	none (no result: KCNQ2 pot)
COc1ccc(C(=O)NC2CCSc3ccccc32)cc1S(=O)(=O)N1CCOCC1 (stereo not drawn)	none
COc1ccc(CNc2ncc(-c3ccccc3)n2C)c(OC)c1OC	none
COCc1c(C(=O)NC(C)c2ccc(S(N)(=O)=O)cc2)oc2ccccc12 (stereo not drawn)	none
COc1cc2ncnc(NCCc3ccccc3)c2cc1OC	KCNQ2 pot 5.4 | Kir21 conf inh inactive | HEK293 ctr 131% | CHO-K1 ctr 11 | KCNQ1 pot spec inactive | KCNQ2 pot confirm inactive | Kir2-1 sel inactive
Cc1cccc(C)c1NC(=O)C[N+](C)(C)CC(O)COc1cccc2ccccc12 (stereo not drawn)	none
Cc1ccc(-c2nn(-c3ccccc3)cc2/C=N/O)cc1	KCNQ2 pot 5.4 | Kir21 conf inh inactive | HEK293 ctr inactive | CHO-K1 ctr inactive | KCNQ1 pot spec inactive | KCNQ2 pot confirm 15 | Kir2-1 sel inactive | KCNQ2 W236L pot inactive
COc1ccc(NC(=O)C(Cl)=C(Cl)Cl)cn1	none (no result: KCNQ2 pot)
COc1cc(NC(=O)C(c2ccccc2)c2ccccc2)c(C(=O)O)cc1OC	none
CCc1cc2ccc(C)c(C)c2nc1SCC(=O)Nc1cc(C)on1	none
CC(=O)N1CCN(c2ccccc2NC(=O)COc2cc(C)cc(C)c2)CC1	none (no result: KCNQ2 pot)
Cc1cccc(C(=O)Nc2cccc3c2CCCC3)c1	none (no result: KCNQ2 pot)
Cc1cc(NC(=O)CSc2nc3c(C)c(C)ccc3cc2C)no1	KCNQ2 pot 5.94 | Kir21 conf inh inactive | HEK293 ctr inactive | CHO-K1 ctr inactive | KCNQ1 pot spec inactive | KCNQ2 pot confirm inactive | Kir2-1 sel inactive
COc1ccc(-c2nc(=S)[nH][nH]2)cc1OC	none (no result: KCNQ2 pot)
CNC(=S)N(CCCn1ccnc1)Cc1c(F)cccc1Cl	none
Cc1ccc(NC(=O)C(=O)NNC(=O)c2cccs2)cc1	KCNQ2 pot 10 | Kir21 conf inh inactive | HEK293 ctr 341% | CHO-K1 ctr inactive | KCNQ1 pot spec inactive | KCNQ2 pot confirm 35 | Kir2-1 sel inactive | KCNQ2 W236L pot inactive
CSc1ncc(Cl)c(C(=O)Nc2nnc(SC)s2)n1	none
CCc1nc(OCC(=O)c2ccccc2)c(C#N)c2c1COC(C)(C)C2	KCNQ2 pot 9.6 | Kir21 conf inh inactive | HEK293 ctr inactive | CHO-K1 ctr 57 | KCNQ1 pot spec inactive | KCNQ2 pot confirm 20 | Kir2-1 sel inactive | KCNQ2 W236L pot inactive
CC1CCCN(CCCNC(=O)C2CC(=O)N(CCc3ccccc3)C2)C1 (stereo not drawn)	none (no result: KCNQ2 pot)
Cc1ccc(S(=O)(=O)N2CCN(C(=O)c3ccc(Br)o3)CC2)c(C)c1	none (no result: KCNQ2 pot)
O=C(Cc1c(F)cccc1Cl)Nc1ccccc1N1CCCCC1	none (no result: KCNQ2 pot)
CCC1=NN(C(=O)c2ccc([N+](=O)[O-])cc2)C(O)(c2ccccc2)C1 (stereo not drawn)	none
CC1CCCN(C(=O)CN(C)S(=O)(=O)c2ccc3c(c2)c(=O)n(C)c(=O)n3C)C1 (stereo not drawn)	none
COC(=O)c1cn(NC(=O)CC2CCCCC2)c(=O)c2ccccc12	KCNQ2 pot 13.9 | Kir21 conf inh inactive | HEK293 ctr inactive | CHO-K1 ctr inactive | KCNQ1 pot spec inactive | KCNQ2 pot confirm 74.6 | Kir2-1 sel inactive | KCNQ2 W236L pot inactive
O=C(NC(=S)Nc1ccccc1F)c1ccc(Br)o1	KCNQ2 pot 16.1 | Kir21 conf inh inactive | HEK293 ctr inactive | CHO-K1 ctr 57.4 | KCNQ1 pot spec inactive | KCNQ2 pot confirm 67.1 | Kir2-1 sel inactive | KCNQ2 W236L pot inactive
CC1CCc2sc(C(=O)NNC(=S)NCC3CCCO3)cc2C1 (stereo not drawn)	none
CCOC(=O)C1CCN(Cc2cccc(Oc3ccccc3)c2)CC1	none (no result: KCNQ2 pot) | Kir21 conf inh 27% | HEK293 ctr inactive
O=c1c2ccccc2c(C=NCCCN2CCOCC2)c(O)n1Cc1ccccc1	none (no result: KCNQ2 pot) | Kir21 conf inh 64% | HEK293 ctr inactive
